# Measured values reported in PubChem BioAssay (NCI).
# This is part of a sample that, as a whole, favours compounds with a hit. Of some 83,000 tested, about 20% had one in any assay.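 Assay: single dose, 48 h. Readout: percent growth (0 = no net growth; negative = cell death). Active: <10.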 Activity calls are given as the source filed them.
# Tests used:
# Assay in all cases: NCI-60 one-dose screen, 48 h (100 = growth as untreated, 0 = no growth, -100 = all killed)
# HOP-92 NSCLC = details: 10 µM
# K-562 leukemia = details: 10 µM
# U251 CNS = details: 10 µM
# SK-MEL-28 melanoma = details: 10 µM
# EKVX NSCLC = details: 10 µM
# UO-31 renal = details: 10 µM
# CCRF-CEM leukemia = details: 10 µM
# MOLT-4 leukemia = details: 10 µM
# SR leukemia = details: 10 µM
# HCT-116 colon = details: 10 µM
# HCC-2998 colon = details: 10 µM
# KM12 colon = details: 10 µM
# MDA-MB-468 breast = details: 10 µM unless noted
# CAKI-1 renal = details: 10 µM
# MDA-MB-231 breast = details: 10 µM
# LOX IMVI melanoma = details: 10 µM
# OVCAR-5 ovarian = details: 10 µM
# HS 578T breast = details: 10 µM
# SW-620 colon = details: 10 µM
Structure (SMILES),growth (HOP-92 NSCLC),growth (K-562 leukemia),growth (U251 CNS),growth (SK-MEL-28 melanoma),growth (EKVX NSCLC),growth (UO-31 renal),growth (CCRF-CEM leukemia),growth (MOLT-4 leukemia),growth (SR leukemia),growth (HCT-116 colon),growth (HCC-2998 colon),growth (KM12 colon),growth (MDA-MB-468 breast),growth (CAKI-1 renal),growth (MDA-MB-231 breast),growth (LOX IMVI melanoma),growth (OVCAR-5 ovarian),growth (HS 578T breast),growth (SW-620 colon)
CCC[Se]C(=O)c1ccc(C(=O)[Se]CCC)s1,-57.8% (active),7.32% (active),-60.4% (active),-62.9% (active),-79.7% (active),-55.5% (active),13.6% (inactive),7.32% (active),18.5% (inactive),-56% (active),-8.78% (active),5.4% (active),-80.6% (active),–,–,–,–,–,–
O=C([Se]C1C=CCCC1)c1ccc(C(=O)[Se]C2C=CCCC2)s1 (configuration not stated),-39.7% (active),6.15% (active),–,-79.4% (active),-89.9% (active),-100% (active),–,0.117% (active),-33% (active),-43.1% (active),-67.8% (active),-64.9% (active),-95.7% (active),-61.6% (active),–,–,–,–,–
C#CCCCN(CCNc1ccnc2cc(Cl)ccc12)C(=O)CCC(=O)O[C@@H]1O[C@@H]2OC3(C)CC[C@H]4[C@H](C)CC[C@@H]([C@H]1C)[C@@]24OO3,27.3% (inactive),13% (inactive),–,–,42.3% (inactive),14.3% (inactive),24.4% (inactive),-4.65% (active),-21.9% (active),19.4% (inactive),20.7% (inactive),27.7% (inactive),-3.36% (active),–,64.2% (inactive),-40.9% (active),45.1% (inactive),44.1% (inactive),33.2% (inactive)
CC[C@]12C=CCN3CC[C@@]4(c5ccc(OC)cc5N(C)[C@H]4[C@@](O)(C(=O)OC)[C@@H]1OC(=O)CCC[P+](c1ccc(F)cc1)(c1ccc(F)cc1)c1ccc(F)cc1)[C@@H]32,-6.2% (active),21.6% (inactive),–,–,–,81.5% (inactive),–,37.1% (inactive),42.6% (inactive),32.2% (inactive),22.4% (inactive),21.3% (inactive),-74.6% (active),73.1% (inactive),22% (inactive),31% (inactive),67% (inactive),19.1% (inactive),45.3% (inactive)
O=C(/C=C/c1ccc(F)cc1)c1nc2ccccc2n1Cc1ccc(F)cc1,22.9% (inactive),1.64% (active),–,-15.8% (active),13.6% (inactive),-33.6% (active),–,1.05% (active),1.79% (active),-56.9% (active),-78.9% (active),-4.81% (active),-15.7% (active),–,–,–,-7.92% (active),–,–
COc1cc(OC)c(S(=O)(=O)N(CCCl)CCCl)cc1C(=O)/C=C/c1cc(OC)c(OC)c(OC)c1,9.15% (active),4.13% (active),–,–,12.3% (inactive),-93.9% (active),–,-1.79% (active),2.75% (active),-87.7% (active),-91.1% (active),-61.2% (active),-40.5% (active),–,23.4% (inactive),-84.5% (active),-1.21% (active),78.3% (inactive),7.43% (active)
Cc1c2oc3c(C)ccc(C(=O)N[C@@H]4C(=O)N[C@H](C(C)C)C(=O)N5CCC[C@H]5C(=O)N(C)CC(=O)N(C)[C@@H](C(C)C)C(=O)OC4C)c3nc-2c(C(=O)N[C@@H]2C(=O)N[C@H](C(C)C)C(=O)N3CC(=O)C[C@H]3C(=O)N(C)CC(=O)N(C)[C@@H](C(C)C)C(=O)OC2C)c(N)c1=O (some centres not stated),-17.7% (active),–,1.58% (active),-27.8% (active),-12.5% (active),3.68% (active),–,–,–,22.3% (inactive),-20% (active),2.23% (active),-37.7% (active),–,1.92% (active),-0.489% (active),5.55% (active),5.64% (active),6.93% (active)
COCCOCCOCCOc1ccc(-n2cc(-c3ccc(O[C@H]4O[C@@H]5OC6(C)CC[C@H]7[C@H](C)CC[C@@H]([C@H]4C)[C@@]57OO6)cc3)nn2)cc1,83.2% (inactive),28.6% (inactive),–,–,–,11.5% (inactive),53.7% (inactive),21.2% (inactive),33.8% (inactive),37.3% (inactive),59.2% (inactive),31.6% (inactive),13.3% (inactive),–,79.9% (inactive),36.1% (inactive),72% (inactive),43.9% (inactive),27.7% (inactive)
C=CC[Se]C(=O)c1cncc(C(=O)[Se]CC=C)c1,-18% (active),-15.7% (active),-72.9% (active),–,–,-98.4% (active),–,-22.9% (active),-13.3% (active),-86.4% (active),-92.6% (active),-73.1% (active),-85.2% (active),–,–,–,–,–,–
